# Data published in the supplement of paper PMC11150407.
# Structures can show the parent of a compound that is named as a salt. In all, about 2,100 compounds went through this assay and about 180 (8.6%) showed an effect of 50% or more. The sample holds strong results, similar compounds and a random draw of the others, so the mix is not that of the screen.
# Tested on: MOLM1 and UCSD/AML1 (averaged)
# Assay: cell viability relative to DMSO control (POC); higher = less growth inhibition
# Conditions: 1 µM; 72 h
# Protocol: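 Primary viability screen in the 3q26 EVI1-high AML cell lines MOLM1 and UCSD/AML1 (1.5e3 cells/well, 384-well), compounds at 1 uM for 72 h. ATP CellTiter-Glo read-out given as percent of viable cells over DMSO control (POC), averaged over duplicates. DMSO was the negative control and 5 uM etoposide the positive control. This mapping covers the MicroSource Spectrum and Selleck anticancer libraries (drug names).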
row,SMILES,cell viability [%]
1,O=C(O)CCCN1C(=O)c2cccc3cccc(c23)C1=O,103
2,COc1cc2cc3c4cc(OC)c(OC)cc4cc[n+]3c(C)c2cc1OC,99.6
3,C[C@H]1[C@H](C)CC[C@]2(C(=O)O)CC[C@]3(C)C(=CC[C@@H]4[C@@]5(C)C[C@@H](O)[C@H](O)[C@@](C)(CO)[C@@H]5[C@H](O)C[C@]43C)[C@H]12,86.8
4,O=C(Nc1ccccc1-c1cn2c(CN3CCNCC3)csc2n1)c1cnc2ccccc2n1,95.6
5,COc1cc(OC)c2c(=O)c(-c3ccc4c(c3)OCO4)coc2c1,127
6,"COC(=O)C[C@H]1C(C)(C)[C@@H](O)[C@@H]2CC3=C4CC(O)O[C@@H](c5ccoc5)[C@]4(C)CCC3[C@@]1(C)C2=O (stereo partly drawn) [3,16-DIDEOXYMEXICANOLIDE-3beta-DIOL]",86.1
7,COc1cc2ncnc(Nc3cccc(Br)c3)c2cc1OC,61.8
8,C#Cc1cccc(Nc2ncnc3cc(OC)c(OCCCCCCC(=O)NO)cc23)c1,22.2
9,C#Cc1cccc(Nc2ncnc3cc(OCCOC)c(OCCO)cc23)c1,65.1
10,COc1cc2c(N3CCN(C(=O)Nc4ccc(OC(C)C)cc4)CC3)ncnc2cc1OCCCN1CCCCC1 [Tandutinib (MLN518)],73.6
11,C#Cc1cccc(Nc2ncnc3cc(OCCOC)c(OCCO)cc23)c1 [OSI-420 (Desmethyl Erlotinib)],42.9
12,COc1ccc(-c2cc(=O)c3c(O)cc(OC)cc3o2)cc1,110
13,CC(=O)C12OC(C)(c3ccccc3)OC1CC1C3CCC4=CC(=O)CCC4(C)C3CCC12C (stereo unspecified),89.4
14,CCC(C)C(=O)OC1[C@@H]2CC3=C4CC(=O)O[C@@H](c5ccoc5)[C@]4(C)CCC3[C@@](C)(C2=O)[C@@H](CC(=O)OC)C1(C)C (stereo partly specified),99.4
15,"CC(C)CCC[C@@H](C)[C@H]1CC[C@H]2[C@@H]3C[C@@H](O)[C@@]4(O)C[C@@H](O)CC[C@]4(C)[C@H]3CC[C@]12C [CHOLESTAN-3beta,5alpha,6beta-TRIOL]",102
16,CC(=O)O[C@H]1CC[C@]2(C)C(C[C@@H](OC(C)=O)[C@]3(C)C4=CC(=O)O[C@H](c5ccoc5)[C@@]4(C)CCC23)C1(C)C (stereo partly drawn) [3-DEOXO-3beta-ACETOXYDEOXYDIHYDROGEDUNIN],92.3
17,CC(C)c1cc(-c2n[nH]c(=O)n2-c2ccc3c(ccn3C)c2)c(O)cc1O [Ganetespib (STA-9090)],2.49
18,CC(=O)O[C@H]1C[C@@H](O)C(C)(C)[C@@H]2C[C@@H](OC(C)=O)[C@]3(C)[C@H](CC[C@@]4(C)[C@@H](c5ccoc5)OC(=O)[C@H]5O[C@@]534)[C@@]12C,104
19,O=c1cc(-c2ccccc2)oc2cc(O)c(O)cc12,96.6
20,COc1cc(Nc2ncc3c(n2)-c2ccc(Cl)cc2C(c2c(F)cccc2OC)=NC3)ccc1C(=O)O [MLN8237 (Alisertib)],49.6
21,C=C1[C@H]2CC[C@@]3(C)[C@H](c4ccoc4)OC(=O)C[C@]13O[C@H]1C[C@H](O)C(C)(C)[C@H](CC(=O)OC)[C@]12C [3-DEOXY-3beta-HYDROXYANGOLENSIC ACID METHYL ESTER],97.7
22,C[C@@H]1CC[C@@]2(OC1)O[C@H]1C[C@H]3[C@@H]4CC=C5C[C@@H](O)CC[C@]5(C)[C@H]4CC[C@]3(C)[C@H]1[C@@H]2C,93.7

row,SMILES,cell viability [%]
1,O=c1cc(-c2ccc(O)cc2)oc2cc(O[C@@H]3O[C@H](CO)[C@@H](O)[C@H](O)[C@H]3O)cc(O)c12,104
2,O=C(O)c1cc2ccccc2[nH]1,118
3,O=C(O)CCCc1ccccc1,90.8
4,O=C(O)CCC(=O)c1ccc(-c2ccccc2)cc1,93.4
5,O=C(O)CCc1nc(-c2ccccc2)c(-c2ccccc2)o1,45.5
6,C[C@]1(O)C[C@@H](c2nc(-c3ccc4ccc(-c5ccccc5)nc4c3)c3c(N)nccn32)C1 [OSI-906 (Linsitinib)],100
7,O=C(Nc1cccc(Cl)c1)Nc1ncc(CCNc2ncnc3ccsc23)s1 [SNS-314 Mesylate],60
8,CC1(C)[C@@H](O[C@H]2O[C@H](C(=O)O)[C@@H](O)[C@H](O)[C@H]2O[C@@H]2O[C@H](C(=O)O)[C@@H](O)[C@H](O)[C@H]2O)CC[C@]2(C)[C@H]3C(=O)C=C4[C@@H]5C[C@@](C)(C(=O)O)CC[C@]5(C)CC[C@@]4(C)[C@]3(C)CC[C@@H]12,96.4
9,COc1cc(/C=C/C(=O)O)cc(OC)c1OC,118
10,COc1cc([C@@H]2c3cc4c(cc3[C@@H](O[C@@H]3O[C@@H]5CO[C@@H](c6cccs6)O[C@H]5[C@H](O)[C@H]3O)[C@H]3COC(=O)[C@H]23)OCO4)cc(OC)c1O,27.5
11,COc1cc([C@@H]2c3cc4c(cc3[C@@H](O[C@@H]3O[C@@H]5CO[C@@H](C)O[C@H]5[C@H](O)[C@H]3O)[C@H]3COC(=O)[C@H]23)OCO4)cc(OC)c1O,59.4
12,COc1cc([C@@H]2c3cc4c(cc3[C@@H](O[C@@H]3O[C@@H]5CO[C@@H](c6cccs6)O[C@H]5[C@H](O)[C@H]3O)[C@H]3COC(=O)[C@H]23)OCO4)cc(OC)c1O [Teniposide (Vumon)],12.4
13,C[C@@H]1CC[C@@]2(OC1)O[C@H]1C[C@H]3[C@@H]4CC[C@H]5C[C@@H](O)CC[C@]5(C)[C@H]4CC[C@]3(C)[C@H]1[C@@H]2C,97.1
14,CCC[C@H](NC(=O)/C(C#N)=C/c1cccc(Br)n1)c1ccccc1,57.8
15,COc1ccc(C=CC(=O)O)cc1OC,106
16,CC(=O)c1c(O)cc(O)cc1O,106
17,O=C(NC1CCCCC1)NC1CCCCC1,120
18,O=C(O)C(=O)O.[NH-]C1CCCCC1[NH-].[Pt+2] (stereo unspecified) [Oxaliplatin (Eloxatin)],41.3
19,CC(C)=CCOc1cc2oc(=O)ccc2cc1O,98
20,O=c1cc(-c2cc(O)c(O)c(O)c2)oc2cc(O)cc(O)c12,106
21,COC(=O)C[C@H]1C2(C)CC34OC5(C)O[C@@]6([C@H](OC(C)=O)C(OC(C)=O)[C@]7(C)C(/C(=C(/O)C(C)C)C(=O)O[C@H]7c7ccoc7)[C@@]6(O5)[C@H](OC(C)=O)[C@@]3(O)C2OC(=O)C(C)C)[C@]14C (stereo partly specified),102
22,O=C(N[C@H](CO)[C@H](O)c1ccc([N+](=O)[O-])cc1)C(Cl)Cl,101

row,SMILES,cell viability [%]
1,O=C(O)CCC(=O)OC[C@@H](NC(=O)C(Cl)Cl)[C@H](O)c1ccc([N+](=O)[O-])cc1,40.2
2,CCCCCCCCCCCCCCCC(=O)OC[C@@H](NC(=O)C(Cl)Cl)[C@H](O)c1ccc([N+](=O)[O-])cc1,96.2
3,C[C@@H]1CC[C@@]23CCC4(C)[C@@](C=CC5[C@@]6(C)CCC(=O)C(C)(C)C6CC[C@]54C)(OC2=O)C3[C@H]1C (stereo partly specified),95.6
4,Oc1cc(O)c2c(c1)O[C@H](c1cc(O)c(O)c(O)c1)[C@H](O)C2,97.9
5,COc1ccc2c(c1)OC[C@@H](Cc1ccc(OC)c(OC)c1)[C@@H]2O,82.3
6,CCCCCC/C=C\CCCCCCCc1cccc(O)c1C(=O)O,81.2
7,CC(=O)O[C@H]1CC[C@@]2(C)[C@H](CC[C@@H]3[C@@H]2CC[C@]2(C)[C@@H]4[C@H](C[C@@H]32)O[C@]2(CC[C@@H](C)CO2)[C@H]4C)C1,94.2
8,COC1=C2C[C@@H](C)C[C@H](OC)[C@H](O)[C@@H](C)/C=C(\C)[C@H](OC(N)=O)[C@@H](OC)/C=C\C=C(/C)C(=O)NC(=CC1=O)C2=O [Geldanamycin],0.865
9,CO[C@H]1/C=C\C=C(/C)C(=O)NC2=CC(=O)C(NCCN(C)C)=C(C[C@@H](C)C[C@H](OC)[C@H](O)[C@@H](C)/C=C(\C)[C@@H]1OC(N)=O)C2=O [17-DMAG HCl (Alvespimycin)],2.31
10,C=CCNC1=C2C[C@@H](C)C[C@H](OC)[C@H](O)[C@@H](C)/C=C(\C)[C@H](OC(N)=O)[C@@H](OC)/C=C\C=C(/C)C(=O)NC(=CC1=O)C2=O [17-AAG (Tanespimycin)],29.1
11,C=C1[C@@H]([C@@]2(C)C=CC(=O)C(C)(C)[C@@H]2CC(=O)OC)CC[C@@]2(C)[C@H](c3ccoc3)OC(=O)[C@H]3O[C@]132,102
12,COC1=CC(=O)C=C(OC)C1=O,91.5
13,COc1cc(OC)c(C(C)=O)c(O)c1C,111
14,CN[C@@H](C)C(=O)N[C@H]1CN(C(=O)CC(C)C)CC[C@H]2CC[C@@H](C(=O)NC(c3ccccc3)c3ccccc3)N2C1=O,68.5
15,CON,109
16,CC(=O)OC/C=C(\C)CC/C=C(\C)CC/C=C(\C)CC/C=C(\C)CC/C=C(\C)CC/C=C(\C)CC/C=C(\C)CC/C=C(\C)CCC=C(C)C,106
17,O=C1C=C2CC3(O)COc4c(ccc(O)c4O)C3=C2C=C1O (stereo unspecified),97.6
18,Cc1c2oc3c(C)ccc(C(=O)N[C@@H]4C(=O)N[C@H](C(C)C)C(=O)N5CCC[C@H]5C(=O)N(C)CC(=O)N(C)[C@@H](C(C)C)C(=O)O[C@@H]4C)c3nc-2c(C(=O)N[C@@H]2C(=O)N[C@H](C(C)C)C(=O)N3CCC[C@H]3C(=O)N(C)CC(=O)N(C)[C@@H](C(C)C)C(=O)O[C@@H]2C)c(N)c1=O,1.96
19,CCN(CC)CCNC(=O)c1c(C)[nH]c(/C=C2\C(=O)Nc3ccc(F)cc32)c1C [Sunitinib Malate (Sutent)],32.9
20,Cc1[nH]c(/C=C2\C(=O)Nc3ccc(S(=O)(=O)N(C)c4cccc(Cl)c4)cc32)c(C)c1C(=O)N1CCN(C)CC1,62.8
21,Cc1[nH]c(/C=C2\C(=O)Nc3ccc(S(=O)(=O)Cc4c(Cl)cccc4Cl)cc32)c(C)c1C(=O)N1CCC[C@@H]1CN1CCCC1,92.1
22,CC(=O)Oc1cc(-c2coc3cc(OC(C)=O)c(OC(C)=O)c(OC(C)=O)c3c2=O)cc(OC(C)=O)c1OC(C)=O,93.9
